These results are taken from article PMC11006913.

Positions count from the first letter of the chain named.

What all share (assay): PBM; 200 nM protein, PBS
Settings in all cases: dsDNA, one strand shown

For assay [1], the target named is T1, VENTX (Homo sapiens, UniProt O95231 78-163, R121Q).
T1 sequence: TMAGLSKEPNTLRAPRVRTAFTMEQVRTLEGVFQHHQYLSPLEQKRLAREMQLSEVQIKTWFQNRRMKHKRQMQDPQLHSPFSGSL

In assay [2] the target is HOXA4 (Homo sapiens, UniProt Q00056 201-287, W262R).
The target of assay [3] is T2, VENTX (Homo sapiens, UniProt O95231 78-163).
T2 sequence: T1 sequence with Q44R

Assay [4] concerns the target T3, VENTX (Homo sapiens, UniProt O95231 78-163, Y115F).
T3 sequence: T1 sequence with Y38F, Q44R

Assay [5] deals with HOXA4 (Homo sapiens, UniProt Q00056 201-287, R217L).
Sequence of HOXA4 (Homo sapiens, UniProt Q00056 201-287, R217L) (Q00056 201-287 R217L): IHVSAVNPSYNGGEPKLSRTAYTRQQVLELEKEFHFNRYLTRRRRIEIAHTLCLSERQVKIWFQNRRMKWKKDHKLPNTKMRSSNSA
In assay [6] the target is HOXA4 (Homo sapiens, UniProt Q00056 201-287).
Sequence of HOXA4 (Homo sapiens, UniProt Q00056 201-287) (Q00056 201-287): as the sequence (Q00056 201-287 R217L) above, with L17R counted along it
Assay [7] addresses HOXA4 (Homo sapiens, UniProt Q00056 201-287, W262F).
In assay [8] the target is T4, SIX6 (Homo sapiens, UniProt O95475 114-200, L167I).
T4 sequence: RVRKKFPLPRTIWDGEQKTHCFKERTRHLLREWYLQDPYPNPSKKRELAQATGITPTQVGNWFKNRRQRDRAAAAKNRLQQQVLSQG

Assay [9] concerns the target T5, SIX6 (Homo sapiens, UniProt O95475 114-200, L143V).
T5 sequence: T4 sequence with L30V, I54L

Assay [10] addresses T6, SIX6 (Homo sapiens, UniProt O95475 114-200, H141N).
T6 sequence: T4 sequence with H28N, I54L

The target of assay [11] is T7, SIX6 (Homo sapiens, UniProt O95475 114-200, T165P).
T7 sequence: T4 sequence with T52P, I54L

Assay [12] deals with T8, SIX6 (Homo sapiens, UniProt O95475 114-200, L167M).
T8 sequence: T4 sequence with I54M

Assay [13] has as its target T9, SIX6 (Homo sapiens, UniProt O95475 114-200, L143M).
T9 sequence: T4 sequence with L30M, I54L

The target of assay [14] is T10, SIX6 (Homo sapiens, UniProt O95475 114-200, L143I).
T10 sequence: T4 sequence with L30I, I54L

In assay [15] the target is T11, SIX6 (Homo sapiens, UniProt O95475 114-200, T165G).
T11 sequence: T4 sequence with T52G, I54L

Assay [16] deals with T12, SIX6 (Homo sapiens, UniProt O95475 114-200, T139Q).
T12 sequence: T4 sequence with T26Q, I54L

For assay [17], the target named is T13, SIX6 (Homo sapiens, UniProt O95475 114-200, T165A).
T13 sequence: T4 sequence with T52A, I54L

Assay [18] concerns the target T14, SIX6 (Homo sapiens, UniProt O95475 114-200, L167V).
T14 sequence: T4 sequence with I54V

In assay [19] the target is T15, SIX6 (Homo sapiens, UniProt O95475 114-200).
T15 sequence: T4 sequence with I54L

In assay [20] the target is T16, SIX6 (Homo sapiens, UniProt O95475 114-200, T165I).
T16 sequence: T4 sequence with T52I, I54L

For assay [21], the target named is HOXB9 (Homo sapiens, UniProt P17482 171-250, T197M).
Sequence of HOXB9 (Homo sapiens, UniProt P17482 171-250, T197M) (P17482 171-250 T197M): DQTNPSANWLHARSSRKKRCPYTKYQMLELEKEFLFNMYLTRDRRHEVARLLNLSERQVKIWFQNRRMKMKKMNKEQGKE
The target in assay [22] is HOXC9 (Homo sapiens, UniProt P31274 178-260, K195R).
Sequence of HOXC9 (Homo sapiens, UniProt P31274 178-260, K195R) (P31274 178-260 K195R): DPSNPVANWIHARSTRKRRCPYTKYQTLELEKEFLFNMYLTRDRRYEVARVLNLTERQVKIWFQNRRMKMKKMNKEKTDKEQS
The target in assay [23] is HOXB9 (Homo sapiens, UniProt P17482 171-250).
Sequence of HOXB9 (Homo sapiens, UniProt P17482 171-250) (P17482 171-250): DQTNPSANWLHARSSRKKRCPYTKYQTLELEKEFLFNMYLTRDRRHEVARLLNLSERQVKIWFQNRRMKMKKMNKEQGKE
The target in assay [24] is HOXC9 (Homo sapiens, UniProt P31274 178-260).
Sequence of HOXC9 (Homo sapiens, UniProt P31274 178-260) (P31274 178-260): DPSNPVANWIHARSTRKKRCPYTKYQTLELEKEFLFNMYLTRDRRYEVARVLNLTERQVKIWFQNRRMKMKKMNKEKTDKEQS
The target in assay [25] is ALX3 (Homo sapiens, UniProt O95076 139-225, N203Q).
Sequence of ALX3 (Homo sapiens, UniProt O95076 139-225, N203Q) (O95076 139-225 N203Q): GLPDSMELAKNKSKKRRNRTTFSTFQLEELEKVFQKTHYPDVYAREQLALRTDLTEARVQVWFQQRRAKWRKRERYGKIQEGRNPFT
Assay [26] concerns the target HOXC9 (Homo sapiens, UniProt P31274 178-260, R193K).
The target in assay [27] is ALX3 (Homo sapiens, UniProt O95076 139-225).
Sequence of ALX3 (Homo sapiens, UniProt O95076 139-225) (O95076 139-225): as the sequence (O95076 139-225 N203Q) above, with Q65N counted along it
Assay [28] addresses VAX1 (Homo sapiens, UniProt Q5SQQ9 86-172).
For assay [29], the target named is ALX3 (Homo sapiens, UniProt O95076 139-225, L168Q).
Sequence of ALX3 (Homo sapiens, UniProt O95076 139-225, L168Q) (O95076 139-225 L168Q): as the sequence (O95076 139-225 N203Q) above, with L30Q, Q65N counted along it
Assay [30] concerns the target HOXB9 (Homo sapiens, UniProt P17482 171-250, R186Q).
In assay [31] the target is HOXC9 (Homo sapiens, UniProt P31274 178-260, R222W).
Sequence of HOXC9 (Homo sapiens, UniProt P31274 178-260, R222W) (P31274 178-260 R222W): as the sequence (P31274 178-260) above, with R45W counted along it
Assay [32] concerns the target ALX3 (Homo sapiens, UniProt O95076 139-225, L168V).
The target of assay [33] is VAX1 (Homo sapiens, UniProt Q5SQQ9 86-172, T142I).
Sequence of VAX1 (Homo sapiens, UniProt Q5SQQ9 86-172, T142I) (Q5SQQ9 86-172 T142I): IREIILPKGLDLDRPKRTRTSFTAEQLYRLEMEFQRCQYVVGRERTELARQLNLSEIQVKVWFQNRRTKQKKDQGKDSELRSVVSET
For assay [34], the target named is ALX3 (Homo sapiens, UniProt O95076 139-225, N203S).
Sequence of ALX3 (Homo sapiens, UniProt O95076 139-225, N203S) (O95076 139-225 N203S): as the sequence (O95076 139-225 N203Q) above, with Q65S counted along it
Assay [35] has as its target VAX1 (Homo sapiens, UniProt Q5SQQ9 86-172, K157R).

Sequence of HOXC9 (Homo sapiens, UniProt P31274 178-260, R193K) (P31274 178-260 R193K): as the sequence (P31274 178-260) above, with R16K counted along it
Sequence of ALX3 (Homo sapiens, UniProt O95076 139-225, L168V) (O95076 139-225 L168V): as the sequence (O95076 139-225 N203Q) above, with L30V, Q65N counted along it
Sequence of HOXA4 (Homo sapiens, UniProt Q00056 201-287, W262F) (Q00056 201-287 W262F): as the sequence (Q00056 201-287 R217L) above, with L17R, W62F counted along it
Sequence of VAX1 (Homo sapiens, UniProt Q5SQQ9 86-172) (Q5SQQ9 86-172): as the sequence (Q5SQQ9 86-172 T142I) above, with I57T counted along it
Sequence of VAX1 (Homo sapiens, UniProt Q5SQQ9 86-172, K157R) (Q5SQQ9 86-172 K157R): as the sequence (Q5SQQ9 86-172 T142I) above, with I57T, K72R counted along it
Sequence of HOXA4 (Homo sapiens, UniProt Q00056 201-287, W262R) (Q00056 201-287 W262R): as the sequence (Q00056 201-287 R217L) above, with L17R, W62R counted along it
Sequence of HOXB9 (Homo sapiens, UniProt P17482 171-250, R186Q) (P17482 171-250 R186Q): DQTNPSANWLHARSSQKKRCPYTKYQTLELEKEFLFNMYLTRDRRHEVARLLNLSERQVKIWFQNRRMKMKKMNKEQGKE

With GGGAGGAC, the binding signal with VENTX [1] was 8.23 upbm affinity estimate (log intensity, higher = more binding, comparable within an allelic series); with HOXA4 [2], 9.79 upbm affinity estimate (log intensity, higher = more binding, comparable within an allelic series); in the assay with VENTX [3], 8.18 upbm affinity estimate (log intensity, higher = more binding, comparable within an allelic series); with VENTX [4], 8.28 upbm affinity estimate (log intensity, higher = more binding, comparable within an allelic series); with HOXA4 [5], 9.91 upbm affinity estimate (log intensity, higher = more binding, comparable within an allelic series); in the assay with HOXA4 [6], 10.1 upbm affinity estimate (log intensity, higher = more binding, comparable within an allelic series). In addition, the binding signal with HOXA4 [7] is 9.92 upbm affinity estimate (log intensity, higher = more binding, comparable within an allelic series).

ATGATATG: the binding signal in the assay with VENTX [1] was 9.57 upbm affinity estimate (log intensity, higher = more binding, comparable within an allelic series); with SIX6 [8], 11.3 upbm affinity estimate (log intensity, higher = more binding, comparable within an allelic series); with VENTX [3] it was 9.91 upbm affinity estimate (log intensity, higher = more binding, comparable within an allelic series); in the assay with SIX6 [9], 10.4 upbm affinity estimate (log intensity, higher = more binding, comparable within an allelic series); in the assay with SIX6 [10], 11.3 upbm affinity estimate (log intensity, higher = more binding, comparable within an allelic series); with SIX6 [11], 9.99 upbm affinity estimate (log intensity, higher = more binding, comparable within an allelic series). Besides, the binding signal with SIX6 [12] is 10.7 upbm affinity estimate (log intensity, higher = more binding, comparable within an allelic series); with SIX6 [13], 11.1 upbm affinity estimate (log intensity, higher = more binding, comparable within an allelic series); with SIX6 [14], 10.5 upbm affinity estimate (log intensity, higher = more binding, comparable within an allelic series); with SIX6 [15] it was 11.4 upbm affinity estimate (log intensity, higher = more binding, comparable within an allelic series); with SIX6 [16], 11.3 upbm affinity estimate (log intensity, higher = more binding, comparable within an allelic series); with SIX6 [17], 11.2 upbm affinity estimate (log intensity, higher = more binding, comparable within an allelic series). Also, the binding signal in the assay with SIX6 [18] is 11.1 upbm affinity estimate (log intensity, higher = more binding, comparable within an allelic series); with SIX6 [19] it was 11.1 upbm affinity estimate (log intensity, higher = more binding, comparable within an allelic series); with SIX6 [20], 11.1 upbm affinity estimate (log intensity, higher = more binding, comparable within an allelic series).

Take CGAGCGAC: the binding signal is 8.03 upbm affinity estimate (log intensity, higher = more binding, comparable within an allelic series) with VENTX [1]; 8.47 upbm affinity estimate (log intensity, higher = more binding, comparable within an allelic series) in the assay with HOXB9 [21]; 9.58 upbm affinity estimate (log intensity, higher = more binding, comparable within an allelic series) with HOXC9 [22]; 7.84 upbm affinity estimate (log intensity, higher = more binding, comparable within an allelic series) in the assay with VENTX [3]; 8.14 upbm affinity estimate (log intensity, higher = more binding, comparable within an allelic series) with VENTX [4]; 8.38 upbm affinity estimate (log intensity, higher = more binding, comparable within an allelic series) in the assay with HOXB9 [23]. In addition, the binding signal with HOXC9 [24] is 9.72 upbm affinity estimate (log intensity, higher = more binding, comparable within an allelic series); with ALX3 [25], 7.8 upbm affinity estimate (log intensity, higher = more binding, comparable within an allelic series); with HOXC9 [26], 9.67 upbm affinity estimate (log intensity, higher = more binding, comparable within an allelic series); in the assay with ALX3 [27] it was 7.63 upbm affinity estimate (log intensity, higher = more binding, comparable within an allelic series); with VAX1 [28], 7.11 upbm affinity estimate (log intensity, higher = more binding, comparable within an allelic series); with ALX3 [29], 7.78 upbm affinity estimate (log intensity, higher = more binding, comparable within an allelic series). The binding signal with HOXB9 [30] is 8.41 upbm affinity estimate (log intensity, higher = more binding, comparable within an allelic series); in the assay with HOXC9 [31] it was 9.73 upbm affinity estimate (log intensity, higher = more binding, comparable within an allelic series); in the assay with ALX3 [32] it was 7.74 upbm affinity estimate (log intensity, higher = more binding, comparable within an allelic series); in the assay with VAX1 [33], 7.15 upbm affinity estimate (log intensity, higher = more binding, comparable within an allelic series); with ALX3 [34], 7.82 upbm affinity estimate (log intensity, higher = more binding, comparable within an allelic series); with VAX1 [35], 7.05 upbm affinity estimate (log intensity, higher = more binding, comparable within an allelic series).
